The values below come from PubChem BioAssay (NCATS).

For experiment [1], the target named is Estrogen receptor (Homo sapiens) (UniProt P03372). In words: qHTS assay for small molecule antagonists of estrogen receptor alpha signaling (AID 588513; active means well fitted curve in the direction sought with a large enough effect in the signal ratio, with a control signal flat, not every such curve was filed as active; the % refers to the signal ratio; further: on the % scale 0 is the no-effect control and ±100 the full control effect). The method, boiled down:
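ER-alpha-UAS-bla GripTite HEK 293 cells in 2% charcoal/dextran-treated FBS medium; compounds titrated (1:2, duplicate), then stimulated with 0.5 nM 17-beta-estradiol for 18 h at 37C. CCF4 beta-lactamase fluorescence; Hill-fit IC50 and efficacy.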

The target is the same in experiment [2]. As to the kind of experiment: qHTS assay for small molecule agonists of estrogen receptor alpha signaling (AID 588514; calls by dose curve;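 further: 0% = vehicle only and 100% = reference agonist; nearly all actives have a fitted effect of over 70% in size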). The method, boiled down:
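Reporter-gene assay. […] controls beta-lactamase in HEK 293 GripTite cells; after 18 hrs with compound, CCF4 substrate is added for 2 hrs and fluorescence is read.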

For experiment [3], the target named is Peroxisome proliferator-activated receptor delta (Homo sapiens) (UniProt Q03181). In words: qHTS assay for small molecule agonists of peroxisome proliferator-activated receptor delta signaling (AID 588534; calls by dose curve;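 further: 0% = DMSO basal wells and 100% = positive control agonist at 10 µM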). Summed up:
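Reporter cells were plated and held 5 hrs at 37 C before compounds were added. After 18 hrs at 37 C, CCF4 dye was loaded for 2 hrs at RT and fluorescence measured.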

In experiment [4] the target is Peroxisome proliferator-activated receptor gamma (Homo sapiens) (UniProt P37231). As to the kind of experiment: qHTS assay for small molecule agonists of peroxisome proliferator-activated receptor gamma signaling (AID 588536; active means well fitted curve in the direction sought with a large enough effect in the signal ratio, with a control signal flat, not every such curve was filed as active; the % refers to the signal ratio;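 further: 0% = DMSO basal wells and 100% = rosiglitazone at 2 µM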). The method, boiled down:
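HEK293 UAS-bla reporter line, 1% charcoal/dextran FBS; titration, 16 h, 37 C; CCF4 loading 2 h RT; fluorescence 460/530 nm. Normalized to rosiglitazone 2 uM = 100%, DMSO = 0%.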

Experiment [5] concerns the target Vitamin D3 receptor (Homo sapiens) (UniProt P11473). As to the kind of experiment: qHTS assay for small molecule antagonists of vitamin D receptor signaling (AID 588541; calls by dose curve;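 further: receptor activated by calcitriol during compound treatment; series mostly up to about 77 µM; on the % scale 0 is the no-effect control and ±100 the full control effect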). Summed up: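 Antagonist-mode beta-lactamase reporter assay: HEK293T VDR-UAS-bla cells were exposed to titrated compound alongside 1-alpha,25-dihydroxyvitamin D3 at 3 nM final for 16 h. Values were normalized to the 50 nM agonist control and DMSO basal, with IC50 and efficacy from Hill equation fits.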

Experiment [6] is described as follows: qHTS assay for small molecule agonists of retinoid X receptor alpha signaling (AID 588544; calls by dose curve; further: potency means the concentration at half of the fitted maximal effect;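 on activation: 0% = DMSO basal wells and 100% = reference agonist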). The following applies: HEK293T RXRa-UAS-bla, beta-lactamase reporter, 18 h; 530 nm emission.
Experiment [7] concerns the target Retinoic acid receptor RXR-alpha (Homo sapiens) (UniProt P19793). Described as above.
Experiment [8] can be described thus: qHTS assay for small molecule antagonists of retinoid X receptor alpha signaling (AID 588546; active means well fitted inhibition curve with a large enough effect in the signal ratio, with a control signal flat, not every such curve was filed as active; the % refers to the signal ratio;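 further: cells stimulated with 9-cis-retinoic acid as agonist; on the % scale 0 is the no-effect control and ±100 the full control effect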). The following applies: HEK293T RXRa-UAS-bla, beta-lactamase ratio, antagonist mode; measured here: W530 green channel, cytotoxicity proxy. The method, boiled down:
(§1)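 Beta-lactamase reporter inhibition, read as CCF4 fluorescence ratio (ex 405, em 460/530 nm) after 2 h at RT. HEK293T UAS-bla cells, 2500/well, were stimulated with 9-cis-RA at 500 or 100 nM final alongside test compound for 18 h at 37 C.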

For experiment [9], the target named is Retinoic acid receptor RXR-alpha (Homo sapiens) (UniProt P19793). The experiment is described as above. The following applies: HEK293T RXRa-UAS-bla, beta-lactamase ratio, antagonist mode. The method, boiled down: as §1
A short description of experiment [10]: qHTS assay for small molecule activators of the p53 signaling pathway (AID 651743; active means well fitted activation curve with a large enough effect in the signal ratio, not every such curve was filed as active; the % refers to the signal ratio; further: series mostly up to about 92 µM; % of control where 0% means no effect). The following applies: HCT-116 p53RE-bla, beta-lactamase FRET ratio, 16 h; activation: stronger effect = higher value. The method, boiled down:
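Screen for p53 pathway agonists uses stably transfected p53RE-bla HCT-116 cells, 4,000 per well, treated 16 h at 37 C with compounds in DMSO.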
(In general: In qHTS, concentration-response curves come from the screen itself.)

Experiment [11] in a line: qHTS assay for environmental chemicals that activate the Aryl hydrocarbon Receptor (AhR) signaling pathway (AID 651777). Further: % of control where 0% means no effect; nearly all actives have a fitted effect of over 15% in size. As to conditions: 1A2-DRE human hepatoma cells, luciferase, 24 h; activation: stronger effect = higher value. Summed up: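 Stable CYP1A2 promoter/DRE-luciferase human hepatoma line treated 24 hr; One-Glo luminescence, 30 min RT.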
Experiment [12] addresses Peroxisome proliferator-activated receptor alpha (Homo sapiens) (UniProt Q07869). As to the kind of experiment: qHTS assay for small molecule agonists of the peroxisome proliferator-activated receptor alpha (PPARalpha) signaling pathway (AID 651778). Further: % of control where 0% means no effect. The following applies: PathHunter PPARalpha complementation, chemiluminescence, 6 h; max response: stronger effect = higher value. Summed up:
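Chemiluminescence from complemented enzyme reported PPARalpha activation in cells after 6 hr of compound treatment at 37 C. The detection reagent was incubated for 60 min at room temperature, and compounds were scored as agonists.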

Experiment [13] in a line: qHTS assay for small molecule agonists of the antioxidant response element (ARE) signaling pathway measured by Nrf2-dependant transcriptional activity (AID 720636; active means well fitted curve in the direction sought with a large enough effect in the repeat runs; an effect the other way counts as inactive or inconclusive;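 further: HepG2 cells with an ARE-driven luciferase reporter; % of control where 0% means no effect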). Summed up:
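Reporter gene assay, HepG2 ARE-luc: 16 hr compound, 37 C, 5% CO2; read-out luciferase luminescence.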

Experiment [14] can be described thus: qHTS assay for small molecule agonists of the antioxidant response element (ARE) signaling pathway measured by Nrf2-dependant transcriptional activity - cell viability counter screen (AID 720653; active means well fitted curve in the direction sought with a large enough effect in the repeat runs; an effect the other way counts as inactive or inconclusive; further: on the % scale 0 is the no-effect control and ±100 the full control effect). The following applies: ARE-bla HepG2 viability, CellTiter-Glo ATP luminescence, 16 h; max response: stronger effect = lower value. The method, boiled down:
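Cytotoxicity counter screen: intracellular ATP quantified by CellTiter-Glo luminescence in the same ARE-bla HepG2 plates, after 16 h compound exposure and a 2 h beta-lactamase substrate step.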

Experiment [15] is described as follows: qHTS assay for cell viability of HEK293 cells (AID 743288). Further: on the % scale 0 is the no-effect control and ±100 the full control effect; nearly all actives have a fitted effect of over 50% in size. As to conditions: ATP luminescence (CellTiter-Glo), 18 h; max response: stronger effect = lower value. The method, boiled down: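 Parental HEK293 cells, 2,000 per well, preincubated at least 5 h at 37 C, then exposed to compounds in DMSO for 18 h at 37 C. Viability by CellTiter-Glo ATP luminescence after 30 min at room temperature.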

Experiment [16] can be described thus: qHTS assay for cell viability of the p53RE-bla HCT-116 cell line (AID 743292). Further: on the % scale 0 is the no-effect control and ±100 the full control effect; nearly all actives have a fitted effect of over 55% in size. The method, boiled down: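 Readout: CellTiter-Glo luminescence after 30 min RT. Treatment: compounds in DMSO, 16 h, 37 C. Cells: CellSensor p53RE-bla HCT-116, 4,000/well, preincubated 5 h.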
Experiment [17] has as its target Nuclear receptor subfamily 1 group I member 2 (Rattus norvegicus) (UniProt Q9R1A7). As to the kind of experiment: qHTS assay for small molecule activators of the rat pregnane X receptor (rPXR) signaling pathway (AID 651751; call rule not given here; further: 0% is about no effect). As to conditions: rPXR reporter cells, luciferase (One-Glo), 24 h.
The target of experiment [18] is Peroxisome proliferator-activated receptor gamma (Homo sapiens) (UniProt P37231). As to the kind of experiment: qHTS assay for small molecule antagonists of peroxisome proliferator-activated receptor gamma signaling (AID 588537; active means well fitted inhibition curve with a large enough effect in the signal ratio, with a control signal flat, not every such curve was filed as active; the % refers to the signal ratio;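 further: reporter cells co-stimulated with 50 nM rosiglitazone agonist during compound treatment; % of control where 0% means no effect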). Summed up: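 Inhibitors of agonist-stimulated UAS-bla reporter activity were sought in HEK293 cells; rosiglitazone (50 nM) defined full signal and DMSO baseline. Curves fitted to Hill model gave IC50 and efficacy.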

The target in experiment [19] is Thyroid hormone receptor beta (Homo sapiens) (UniProt P10828). As to the kind of experiment: qHTS assay for small molecule agonists of thyroid hormone receptor beta signaling (AID 588545; calls by dose curve). The method, boiled down:
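In this cell-based screen, titrated compounds act on HEK 293 cells held in medium with 2% charcoal/dextran FBS, NEAA and pyruvate for 18 hrs at 37 C. Responses are expressed relative to T3 (10 nM) as 100% and basal DMSO as 0%.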

Experiment [20] has the same target. As to the kind of experiment: qHTS assay for small molecule antagonists of thyroid hormone receptor beta signaling (AID 588547; active means well fitted inhibition curve with a large enough effect in the signal ratio, with a control signal flat, not every such curve was filed as active; the % refers to the signal ratio). As to conditions: TR-UAS-bla HEK293, beta-lactamase ratio, antagonist mode, 18 h. Summed up:
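Inhibition of T3-driven (0.4nM final) beta-lactamase reporter activity was measured over 0.59 nM to 92 uM compound after 18 h at 37 C. The cells were GripTite HEK293 TR-UAS-bla in charcoal/dextran-stripped serum, with CCF4 ratio read-out and IC50 from Hill fits.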

Where “and” joins values, the source holds several entries; their conditions need not be identical. Identical values can stand only once. Records with an inconclusive call do not appear. Calls of active or inactive are those of the source. Unless noted, the call rests on the fitted dose curve; in most records, active means well fitted curve in the direction sought with a large enough effect; inconclusive means small, poorly fitted or top-dose-only effect, or another doubt; inactive means no such curve, though single readings can be large; an effect the other way counts as inactive or inconclusive.

Vitamin D3 receptor (Homo sapiens), sequence (P11473 whole entry, looked up): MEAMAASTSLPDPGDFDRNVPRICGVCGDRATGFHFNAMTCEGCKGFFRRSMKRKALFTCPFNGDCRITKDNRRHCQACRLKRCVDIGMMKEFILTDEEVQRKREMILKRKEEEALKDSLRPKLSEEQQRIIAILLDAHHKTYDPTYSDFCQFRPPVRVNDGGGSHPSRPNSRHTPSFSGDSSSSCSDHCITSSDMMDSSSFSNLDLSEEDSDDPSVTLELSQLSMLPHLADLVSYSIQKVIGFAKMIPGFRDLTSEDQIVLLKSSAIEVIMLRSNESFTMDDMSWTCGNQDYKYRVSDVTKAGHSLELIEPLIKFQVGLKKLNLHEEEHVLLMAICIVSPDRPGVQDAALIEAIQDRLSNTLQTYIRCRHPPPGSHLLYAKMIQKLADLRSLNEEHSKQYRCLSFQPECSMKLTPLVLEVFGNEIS
Nuclear receptor subfamily 1 group I member 2 (Rattus norvegicus), sequence (Q9R1A7 whole entry, looked up): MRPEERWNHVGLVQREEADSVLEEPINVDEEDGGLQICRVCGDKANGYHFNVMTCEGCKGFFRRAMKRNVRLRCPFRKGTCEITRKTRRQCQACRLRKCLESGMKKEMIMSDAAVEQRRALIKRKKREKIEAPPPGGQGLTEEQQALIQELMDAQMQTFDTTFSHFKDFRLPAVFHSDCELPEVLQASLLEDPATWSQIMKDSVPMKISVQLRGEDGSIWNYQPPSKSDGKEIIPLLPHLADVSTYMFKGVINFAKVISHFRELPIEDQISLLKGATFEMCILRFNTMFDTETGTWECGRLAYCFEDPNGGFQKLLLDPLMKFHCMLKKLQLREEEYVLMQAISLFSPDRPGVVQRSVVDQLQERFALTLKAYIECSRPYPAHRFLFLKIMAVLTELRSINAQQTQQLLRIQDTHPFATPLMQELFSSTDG
Retinoic acid receptor RXR-alpha (Homo sapiens), sequence (P19793 whole entry, looked up): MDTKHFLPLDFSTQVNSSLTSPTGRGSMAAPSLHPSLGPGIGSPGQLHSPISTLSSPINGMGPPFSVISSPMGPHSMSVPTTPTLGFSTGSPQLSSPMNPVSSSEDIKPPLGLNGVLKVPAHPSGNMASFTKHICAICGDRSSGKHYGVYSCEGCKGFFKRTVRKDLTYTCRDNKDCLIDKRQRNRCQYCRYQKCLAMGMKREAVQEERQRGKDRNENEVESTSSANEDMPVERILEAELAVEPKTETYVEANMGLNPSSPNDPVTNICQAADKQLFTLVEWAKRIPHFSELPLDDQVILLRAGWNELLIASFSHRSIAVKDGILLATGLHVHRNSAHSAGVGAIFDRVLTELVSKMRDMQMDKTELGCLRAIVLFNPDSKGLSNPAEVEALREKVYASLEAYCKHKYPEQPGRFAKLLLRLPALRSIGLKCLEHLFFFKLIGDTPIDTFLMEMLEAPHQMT
Peroxisome proliferator-activated receptor alpha (Homo sapiens), sequence (Q07869 whole entry, looked up): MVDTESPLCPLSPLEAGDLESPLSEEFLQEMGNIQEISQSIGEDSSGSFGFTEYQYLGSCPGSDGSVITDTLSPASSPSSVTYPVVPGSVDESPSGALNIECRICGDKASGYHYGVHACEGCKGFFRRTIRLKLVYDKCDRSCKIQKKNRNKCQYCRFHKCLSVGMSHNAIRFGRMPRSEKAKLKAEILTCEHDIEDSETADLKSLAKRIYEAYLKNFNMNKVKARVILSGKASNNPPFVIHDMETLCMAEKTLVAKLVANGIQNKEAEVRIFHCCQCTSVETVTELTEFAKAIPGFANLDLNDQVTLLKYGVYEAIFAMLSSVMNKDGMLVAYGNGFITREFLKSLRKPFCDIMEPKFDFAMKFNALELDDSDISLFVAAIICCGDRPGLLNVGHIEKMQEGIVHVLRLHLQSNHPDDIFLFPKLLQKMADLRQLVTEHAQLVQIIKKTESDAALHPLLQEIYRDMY
Thyroid hormone receptor beta (Homo sapiens), sequence (P10828 whole entry, looked up): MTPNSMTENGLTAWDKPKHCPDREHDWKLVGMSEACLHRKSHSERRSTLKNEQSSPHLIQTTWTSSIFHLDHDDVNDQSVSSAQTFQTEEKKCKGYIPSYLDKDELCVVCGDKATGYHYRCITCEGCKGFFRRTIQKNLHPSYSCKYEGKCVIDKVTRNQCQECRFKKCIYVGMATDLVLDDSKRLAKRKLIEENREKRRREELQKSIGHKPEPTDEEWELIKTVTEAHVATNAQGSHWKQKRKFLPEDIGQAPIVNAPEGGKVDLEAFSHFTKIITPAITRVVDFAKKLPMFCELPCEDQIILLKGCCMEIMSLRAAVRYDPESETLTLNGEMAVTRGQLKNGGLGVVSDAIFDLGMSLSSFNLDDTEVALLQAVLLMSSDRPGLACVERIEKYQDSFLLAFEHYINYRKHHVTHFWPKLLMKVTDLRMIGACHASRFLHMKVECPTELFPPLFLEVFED
Peroxisome proliferator-activated receptor gamma (Homo sapiens), sequence (P37231 whole entry, looked up): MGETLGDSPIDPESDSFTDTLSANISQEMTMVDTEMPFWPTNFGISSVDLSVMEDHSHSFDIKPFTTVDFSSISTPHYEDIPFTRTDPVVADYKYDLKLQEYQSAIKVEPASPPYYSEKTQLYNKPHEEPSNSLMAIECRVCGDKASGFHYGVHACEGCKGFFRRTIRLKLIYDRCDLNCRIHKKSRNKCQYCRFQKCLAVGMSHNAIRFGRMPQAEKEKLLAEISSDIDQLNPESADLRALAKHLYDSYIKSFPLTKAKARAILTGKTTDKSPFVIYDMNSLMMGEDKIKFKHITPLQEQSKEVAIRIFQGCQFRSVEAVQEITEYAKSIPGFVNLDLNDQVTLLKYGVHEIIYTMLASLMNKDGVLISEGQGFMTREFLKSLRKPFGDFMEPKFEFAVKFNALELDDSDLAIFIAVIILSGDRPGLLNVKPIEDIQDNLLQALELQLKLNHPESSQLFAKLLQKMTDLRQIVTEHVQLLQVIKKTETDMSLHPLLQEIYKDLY
Peroxisome proliferator-activated receptor delta (Homo sapiens), sequence (Q03181 whole entry, looked up): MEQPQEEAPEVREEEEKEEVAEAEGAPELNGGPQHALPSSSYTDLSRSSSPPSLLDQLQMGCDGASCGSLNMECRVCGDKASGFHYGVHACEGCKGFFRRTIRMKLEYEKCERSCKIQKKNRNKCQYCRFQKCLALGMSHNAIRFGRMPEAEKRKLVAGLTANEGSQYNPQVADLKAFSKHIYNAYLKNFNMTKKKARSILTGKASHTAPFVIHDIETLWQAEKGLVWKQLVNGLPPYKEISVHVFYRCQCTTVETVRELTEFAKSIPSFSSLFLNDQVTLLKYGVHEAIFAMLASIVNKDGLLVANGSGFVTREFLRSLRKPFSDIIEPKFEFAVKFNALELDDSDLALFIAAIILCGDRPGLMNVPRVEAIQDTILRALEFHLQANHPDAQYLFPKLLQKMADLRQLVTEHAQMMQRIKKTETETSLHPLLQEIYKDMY
Estrogen receptor (Homo sapiens), sequence (P03372 whole entry, looked up): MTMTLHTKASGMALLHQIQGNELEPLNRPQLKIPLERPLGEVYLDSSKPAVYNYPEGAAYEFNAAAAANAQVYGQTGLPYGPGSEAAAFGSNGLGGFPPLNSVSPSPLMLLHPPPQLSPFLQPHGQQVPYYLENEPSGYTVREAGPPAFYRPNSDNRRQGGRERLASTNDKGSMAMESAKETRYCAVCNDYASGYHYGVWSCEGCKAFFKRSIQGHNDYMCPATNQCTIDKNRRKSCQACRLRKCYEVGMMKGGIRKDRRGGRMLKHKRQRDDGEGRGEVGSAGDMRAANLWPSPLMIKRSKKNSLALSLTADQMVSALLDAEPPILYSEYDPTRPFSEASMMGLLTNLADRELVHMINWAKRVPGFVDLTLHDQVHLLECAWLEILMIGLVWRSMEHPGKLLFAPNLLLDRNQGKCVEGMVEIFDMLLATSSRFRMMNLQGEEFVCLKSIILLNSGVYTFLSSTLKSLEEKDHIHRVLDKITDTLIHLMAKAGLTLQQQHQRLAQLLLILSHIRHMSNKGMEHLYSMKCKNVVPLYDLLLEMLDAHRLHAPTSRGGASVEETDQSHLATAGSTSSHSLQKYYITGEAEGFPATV

Turning to `COP(=O)(OC)O/C(C)=C/C(=O)N(C)C`, the Potency entry in [1], in experiment [2], in experiment [4], in [5], in experiment [7] and in experiment [13] was “inactive” each time. The Potency entry in experiment [16] was “inactive”. Further, the compound was called inactive in experiment [3]. The max response in [6] is -0.0825%; in [8] it was 0.42%; in experiment [9] it was -0.431% (inactive); in [12], -1.78% (inactive); in [14], 15.8% (inactive); in experiment [15], 2.37% (inactive). Further, in experiment [17], the max response is 1.37% (inactive). The values for the activation in experiment [10] and in [11] were -0.0413% (inactive) and 1.01% (inactive), respectively.

Turning to `Nc1nc(N)nc(Cl)n1`, the Potency result in [1], in experiment [2], in experiment [4], in [18], in experiment [7] and in [19] was “inactive” in each case. The Potency entry in experiment [13] and in experiment [16] was “inactive” throughout. Moreover, the max response is -8.55% and -12.5% and -6.12% in [6]; -6.94% and -9.26% and -7.48% in experiment [8]; -8.75% (inactive) and -3.8% (inactive) and 6.06% (inactive) in experiment [9]; 0.345% (inactive) and 0.412% (inactive) and -1.56% (inactive) in [12]; -27.2% (inactive) and -2.73% (inactive) and -17.4% (inactive) in [14]; -6.86% (inactive) and -11.8% (inactive) and -2.3% (inactive) in experiment [15]. Moreover, the max response in [17] is 0.0938% (inactive) and 1.1% (inactive) and -0.658% (inactive). For the same compound, the activity change % (negative = inhibition) in experiment [20] was -10% (inactive) and 5.94% (inactive) and 4.29% (inactive). In addition, the activation in experiment [10] was 14% (inactive) and -1.73% (inactive); in experiment [11] it was 0.466% (inactive) and 6.68% (inactive) and -2.27% (inactive).

Regarding `CCNP(=S)(OC)O/C(C)=C/C(=O)OC(C)C` (stereo unspecified), the Potency entry in experiment [1], in experiment [2], in experiment [4], in experiment [18], in experiment [5] and in experiment [7] was “inactive” throughout. Further, the Potency result in experiment [19], in experiment [13] and in experiment [16] was “inactive” in each case. The max response in [6] is -7.51%; in experiment [8] it was -11.8%; in [9] it was 3.14% (inactive); in experiment [12], -0.524% (inactive); in [14], -7.95% (inactive); in experiment [15] it was -5.26% (inactive). The activation in [10] was -1.45% (inactive).

In the case of `CCOP(=O)(OCC)SCCSCC`, the Potency result in experiment [1], in experiment [2], in [4], in experiment [18], in experiment [5] and in experiment [19] was “inactive” each time. In addition, the Potency entry in experiment [16] is “inactive”. The max response was -10.7% in [6]; -5.85% in experiment [8]; 3.44% (inactive) in [9]; -1.58% (inactive) in [12]; 12.9% (inactive) in experiment [14]; -2.44% (inactive) in experiment [15]. In [17], the max response was 3.51% (inactive). For the same compound, the Potency in experiment [7] is 44.7 µM (active). In addition, the activity change % (negative = inhibition) in experiment [20] was -4.38% (inactive). The activation was 1.72% (inactive) in experiment [10] and 1.43% (inactive) in experiment [11].

In the case of `CCSC(C)CC1CC(=O)C(/C(CC)=N/OC/C=C/Cl)=C(O)C1` (stereo unspecified), the Potency entry in experiment [1], in [4], in experiment [18], in experiment [5], in [19] and in experiment [13] was “inactive” throughout. The Potency result in experiment [16] was “inactive”. Also, the compound was called inactive in experiment [3]. Besides, the max response in [8] was -6.58%; in experiment [9], 0.139% (inactive); in experiment [12] it was 0.0996% (inactive); in [14] it was -19.5% (inactive); in experiment [15] it was -16.3% (inactive). In experiment [20], the activity change % (negative = inhibition) was -26.3% (inactive). Besides, the activation in experiment [10] is -5.66% (inactive); in [11], -2.18% (inactive).

Turning to `CNC(=O)/C=C(\C)OP(=O)(OC)OC`, the Potency entry in [1], in experiment [4], in experiment [18], in experiment [5], in experiment [7] and in experiment [19] was “inactive” throughout. The Potency entry in experiment [16] is “inactive”. Further, in [3], the outcome was inactive. Besides, the max response is -13.8% in experiment [6]; -16.8% in experiment [8]; -15.9% (inactive) in [9]; -1.97% (inactive) in experiment [12]; -10% (inactive) in [14]; -10.5% (inactive) in experiment [15]. In experiment [17], the max response was 0.645% (inactive). Besides, in [20], the activity change % (negative = inhibition) was -12.7% (inactive).
